From PubChem BioAssay AID651610 (Broad Institute, 2012) come the findings set out here.

By inhibition is commonly meant the relative decrease from the control value, in per cent.

The campaign covered roughly 360,000 compounds. About 3,900 (1.1%) were called active. The sample holds actives, similar compounds and a random draw of the others, so the mix is not that of the screen.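 How the source made its calls: active means mean replicate inhibition score of at least 50 and every replicate individually at or above 50; inconclusive means only one of the two criteria met; inactive means mean below 50 and not all replicates reaching 50.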

The nature of the experiment: blockers of JRFL envelope-mediated fusion – HeLa-JRFL effector, CEM21 target cells, luciferase, primary screen (AID 651610).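 Further: 0% = plate neutral controls and 100% = maraviroc near 300 nM.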 As to conditions: HeLa-JRFL Env/CEM21 cell fusion, active compounds read high; at 16.7 µM unless noted.
As to `O=C(CN1CCOCC1)N[C@H]1CC[C@@H](CCNS(=O)(=O)c2ccccc2F)O[C@H]1CO`, the inhibition was 21.8% (inactive).
`CC(C)NC(=O)Nc1ccc2c(c1)C(=O)N([C@H](C)CO)C[C@H](C)[C@@H](CN(C)C(=O)CCCN(C)C)OCCCC[C@@H](C)O2`: the inhibition is 2.66% (inactive).
With `O=C(C[C@H]1C[C@@H]2c3cc(NS(=O)(=O)c4ccc(F)cc4)ccc3O[C@@H]2[C@H](CO)O1)NCc1cccc(F)c1` the figure was 54.4% (inactive); with `Cc1cccc(Nc2nc(NCCO)nc(N3CCCC3)n2)c1`, -14.8% [at 12.3 µM] (inactive).
With `CCc1ccccc1NC(=O)CN(c1ccc(OC)cc1OC)S(=O)(=O)c1ccccc1[N+](=O)[O-]` the figure was 55.2% [at 12.3 µM] (active); with `Cc1ccc(O)c(-c2cc(C(=O)NCc3ccccc3)[nH]n2)c1`, -126% [at 12.3 µM] (inactive).
`Cc1nn(Cc2ccc(Cl)c(Cl)c2)c(C)c1NC(=O)c1cc(C2CC2)on1`: the inhibition was -1.78% [at 12.3 µM] (inactive).
With `COc1ccc(C(O)c2nc(-c3ccc4c(c3)OCO4)cs2)cc1` (stereo unspecified) the figure was -6.46% [at 12.3 µM] (inactive); with `C[C@@H]1CN([C@@H](C)CO)C(=O)c2cc(NC(=O)Nc3cccc4ccccc34)ccc2O[C@H]1CN(C)Cc1ccc(Cl)c(Cl)c1`, 2.97% (inactive); with `C[C@H](CO)N1C[C@H](C)[C@@H](CN(C)S(=O)(=O)c2cccs2)OCc2ccccc2-c2ccccc2C1=O`, 3.13% (inactive).
Under `C[C@@H]1CN([C@@H](C)CO)C(=O)c2cc(NC(=O)Cn3cnnn3)ccc2O[C@H]1CN(C)Cc1ccc(C(F)(F)F)cc1` stands 12.3% (inactive).
Turning to `C[C@H]1CN([C@@H](C)CO)C(=O)Cc2cc(NC(=O)C3CC3)ccc2O[C@@H]1CN(C)C(=O)NC1CCCCC1`, the inhibition was 2.31% (inactive).
With `CCCCn1c(SCc2ncc(-c3ccccc3)o2)nc2cc(S(N)(=O)=O)ccc21` the figure was 32.4% [at 12.3 µM] (active); with `CCC(CC)c1nnc(NC(=O)C2=COCCO2)s1`, -12% [at 12.3 µM] (inactive).
With `CCCCn1nnnc1C(c1ccccc1)N1CCN(c2ccccc2OC)CC1` (stereo unspecified) the figure was 6.77% [at 12.3 µM] (inactive); with `C[C@H]1CN([C@@H](C)CO)C(=O)Cc2cc(NS(=O)(=O)c3ccc(F)cc3)ccc2O[C@H]1CN(C)Cc1ccc(C(F)(F)F)cc1`, -1.59% (inactive); with `C[C@@H]1CN([C@@H](C)CO)C(=O)c2cc(NC(=O)C3CCCCC3)ccc2O[C@@H](C)CCCCO[C@@H]1CN(C)Cc1ccc(C(=O)O)cc1`, 10.8% (inactive).
With `O=C(COC(=O)c1ncc(Cl)c(Cl)c1Cl)NCc1cccs1` the figure was 80.8% [at 12.3 µM] (active).
With `COc1ccc2cc(C3=CC(=O)C[C@H](c4ccc5c(c4)OCO5)C3)ccc2c1`, the inhibition is -8.67% [at 12.3 µM] (inactive).
Under `CN1C(=O)c2cc(NC(=O)c3cscn3)ccc2OC[C@H]2O[C@@H](CC(=O)NCC3CC3)CC[C@H]21` stands -0.83% (inactive).
With `C[C@@H]1CN([C@H](C)CO)C(=O)c2cccc(NC(=O)Nc3ccccc3)c2O[C@H]1CN(C)Cc1ccccc1` the figure was 9.88% (inactive); with `CC(=O)Nc1ccc(S(=O)(=O)Nc2ccc(N3CCCCC3)cc2)cc1`, 68.2% [at 12.3 µM] (active).
With `CN(CC(=O)NCc1cccnc1)S(=O)(=O)c1cc(Cl)ccc1Cl` the figure was 2.11% [at 12.3 µM] (inactive).
In the case of `COC(=O)[C@]12C[C@H](CC(=O)NCc3ccc(C)o3)C(=O)N(CCC3=CCCCC3)C1=C[C@H](C(C)(C)C)O[C@@H]2C`, the inhibition was 70.3% [at 12.3 µM] (active).
With `Cc1cccc(-n2c(=O)c3c(C)c(C)sc3n(CC(N)=O)c2=O)c1` the figure was 16% [at 12.3 µM] (inactive); with `Cn1c(SCc2ccc(F)cc2)nnc1-c1ccncc1`, 8.23% [at 12.3 µM] (inactive); with `COc1cccc(-c2cnc3c(c2)C(=O)N([C@H](C)CO)C[C@@H](C)[C@H](CN(C)Cc2ccc(F)cc2)O3)c1`, 7.73% (inactive).
`CSCCC(C(=O)NC(C)(C)C)n1c(-c2ccccc2)nc2ccccc21` (stereo unspecified): the inhibition is 56.4% [at 12.3 µM] (active).
With `COCCNC(=O)CSc1nc2sccc2c(=O)n1-c1ccccc1` the figure was -8.5% [at 12.3 µM] (inactive); with `O=C(c1ccccc1)N1CCN(C(=O)c2cc3nc(-c4ccccc4)cc(C(F)(F)F)n3n2)CC1`, 13.3% [at 12.3 µM] (inactive).
For the compound `C[C@@H]1CN([C@H](C)CO)C(=O)c2cc(NS(=O)(=O)c3cn(C)cn3)ccc2O[C@@H](C)CCCCO[C@H]1CN(C)C`, the inhibition was 1.08% (inactive).
Under `COc1ccc(S(=O)(=O)N(C)C[C@@H]2OCCCC[C@H](C)Oc3ccc(NC(=O)NC(C)C)cc3C(=O)N([C@@H](C)CO)C[C@@H]2C)cc1` stands 8.34% (inactive); under `C[C@H](CO)N1C[C@H](C)[C@@H](CN(C)C(=O)Nc2ccc3c(c2)OCO3)Oc2ccc(NS(=O)(=O)c3ccc(Cl)cc3)cc2CC1=O`, -30.5% (inactive).
With `COC(=O)[C@@]12C[C@@H](CC(=O)NCc3cccc(C(F)(F)F)c3)C(=O)N(Cc3ccco3)C1=CCC(C)(C)C2` the figure was 74.9% [at 12.3 µM] (active); with `CCNC(=O)c1cc2c(c(-c3cccc(C4=CCCC4)c3)n1)[C@H](CCO)N([S@@](=O)C(C)(C)C)C2`, -0.132% (inactive); with `Cc1ccc(S(=O)(=O)Nc2ccc3c(c2)C(=O)N([C@H](C)CO)C[C@@H](C)[C@@H](CN(C)S(C)(=O)=O)OCCCC[C@@H](C)O3)cc1`, -1.67% (inactive).
Take `Cc1noc(C)c1S(=O)(=O)Nc1ccc2c(c1)C(=O)N([C@H](C)CO)C[C@@H](C)[C@@H](CN(C)C(=O)C1CCCCC1)OCCCC[C@@H](C)O2`: the inhibition was 2.09% (inactive).
As for `CN1CC(c2ccccc2)C2(COc3ccccc3C2=O)C12C(=O)Nc1ccccc12` (stereo unspecified), the inhibition is 108% [at 12.3 µM] (active).
With `Cc1ccc(CN(CC(=O)NC2CCCCC2)C(=O)c2csnn2)cc1` the figure was -2.9% [at 12.3 µM] (inactive); with `C[C@@H]1CCCCO[C@@H](CN(C)S(=O)(=O)c2ccc(F)cc2)[C@@H](C)CN([C@@H](C)CO)C(=O)c2cc(NC(=O)Nc3ccc(F)cc3)ccc2O1`, -9.74% (inactive); with `CN1C(=O)c2cc(NC(=O)c3cccs3)ccc2OC[C@H]2O[C@@H](CC(=O)NCC3CC3)CC[C@@H]21`, 3.56% (inactive).
With `COc1ccc2c3c([nH]c2c1)[C@H](CO)N(C(=O)Nc1cccc(F)c1)CC31CCN(S(=O)(=O)c2ccccc2)CC1` the figure was 92.2% (active).
With `O=C(C[C@@H]1C[C@@H]2c3cc(NC(=O)C4CCC4)ccc3O[C@@H]2[C@@H](CO)O1)NCCN1CCCCC1` the figure was -4.86% (inactive).
For `S=C(c1ccc(-c2ccccc2)o1)N1CCCCC1`, the inhibition was -140% [at 12.3 µM] (inactive).
Under `CC(=O)Nc1ccc(C=Cc2ccc([N+](=O)[O-])cc2)cc1` stands -56.5% [at 12.3 µM] (inactive).
Regarding `C[C@H](CO)N1C[C@H](C)[C@H](CN(C)S(=O)(=O)c2ccccc2)Oc2c(NC(=O)Nc3ccccc3)cccc2C1=O`, the inhibition is -1.17% (inactive).
Under `CN1CCN(C(=O)C[C@@H]2C[C@H]3c4cc(NC(=O)NC5CCCC5)ccc4O[C@H]3[C@H](CO)O2)CC1` stands -16.8% (inactive).
With `CCOC(=O)N1CCN(Cc2nc(Cc3cccc(C(F)(F)F)c3)no2)CC1`, the inhibition was -3.49% [at 12.3 µM] (inactive).
With `C[C@H](CO)N1C[C@H](C)[C@H](CN(C)C(=O)c2ccccc2)OCCCC[C@H](C)Oc2ccc(NS(C)(=O)=O)cc2C1=O` the figure was -12.1% (inactive).
With `CCCNC(=O)C[C@@H]1CC[C@H]2[C@H](COc3ccc(NC(=O)CCC)cc3C(=O)N2C)O1` the figure was -1.97% (inactive); with `C[C@H](CO)N1C[C@H](C)[C@H](CN(C)Cc2ccc(C(=O)O)cc2)Oc2ccc(NS(=O)(=O)c3cn(C)cn3)cc2CC1=O`, -3.12% (inactive); with `CCNC(=O)N(CC)C[C@H]1N[C@@](CC)(C(=O)OC)[C@H]2C(=O)N(Cc3ccccc3)C(=O)[C@@H]12`, -2.99% [at 12.3 µM] (inactive).
`COc1ccccc1CNC(=O)C[C@H]1C[C@@H]2c3cc(NC(=O)c4ccc5c(c4)OCO5)ccc3O[C@@H]2[C@H](CO)O1`: the inhibition was 4.06% (inactive).
With `CNC[C@H]1Oc2cc(-c3cccnc3)ccc2S(=O)(=O)N([C@@H](C)CO)C[C@H]1C` the figure was -16.2% (inactive); with `Cc1cc(CNC(=O)c2cccc([N+](=O)[O-])c2)c2ccccc2n1`, 60.8% [at 12.3 µM] (active).
Turning to `COC(=O)c1ccccc1NC(=O)CSc1n[nH]c(-c2ccncc2)n1`, the inhibition was 9.97% [at 12.3 µM] (inactive).
With `CN(C)CC(=O)N[C@H]1CC[C@H](CCNC(=O)C2CCCCC2)O[C@H]1CO` the figure was -245% (inactive); with `CSc1nnc(NC(=O)c2nc(S(=O)(=O)Cc3ccc(C)cc3)ncc2Cl)s1`, 73.8% [at 12.3 µM] (active).
Under `CC1CN(Cc2nc3c(c(=O)n(C)c(=O)n3C)n2Cc2cccc(Cl)c2)CC(C)O1` (stereo unspecified) stands 7.96% [at 12.3 µM] (inactive); under `C[C@@H](CN1C2=NC[C@@H](Cc3ccccc3)N2C[C@H]1Cc1ccc(O)cc1)NC(=O)CCC1CCCCC1`, -12.9% [at 12.3 µM] (inactive); under `COc1ccc(NC(=O)Nc2ccc3c(c2)C(=O)N([C@@H](C)CO)C[C@H](C)[C@@H](CN(C)S(=O)(=O)c2ccc(Cl)cc2)O3)cc1`, 7.85% (inactive).
With `O=C(C[C@H]1CC[C@H]2[C@@H](COC[C@H](O)CN2CCC(F)(F)F)O1)N1CCC(Cc2ccccc2)CC1` the figure was 32.1% (inactive).
Regarding `C[C@@H]1CN([C@H](C)CO)C(=O)Cc2cc(NC(=O)CCCN(C)C)ccc2O[C@@H]1CN(C)S(=O)(=O)c1cccs1`, the inhibition was -1.4% (inactive).
Under `COc1ccc(NC(=O)Nc2ccc3c(c2)C(=O)N([C@@H](C)CO)C[C@H](C)[C@H](CN(C)S(=O)(=O)c2ccccc2)OCCCC[C@@H](C)O3)cc1` stands -1.8% (inactive); under `O=C(N/N=C\c1cc2c(cc1Cl)OCO2)c1ccc(Br)s1`, -61.6% [at 12.3 µM] (inactive).
With `O=C(COC(=O)COc1cc(Cl)c(Cl)cc1Cl)NC1CC1` the figure was 1.57% [at 12.3 µM] (inactive).
Under `Clc1ccc2c(c1)C1=C(C(c3ccncc3)O2)C(c2ccc(Br)cc2)n2ncnc2N1` (stereo unspecified) stands 74.5% [at 12.3 µM] (active); under `COC(=O)C1(C(=O)OC)C[C@H](c2ccccc2)N(Cc2ccccc2OC)[C@@H]1c1ccccc1`, 84.1% [at 12.3 µM] (active); under `CN(C)c1nc(-c2cccnc2)nc(-c2ccc(Cl)cc2)c1C#N`, -27.7% [at 12.3 µM] (inactive).
Take `C[C@@H]1CN([C@@H](C)CO)C(=O)c2cccc(NC(=O)c3ccc(-c4nccs4)cc3)c2O[C@H]1CN(C)Cc1ccc(Cl)c(Cl)c1`: the inhibition is 38.1% (inactive).
Under `COc1ccc([Si](C)(C)[C@H]2[C@H](CCO)O[C@@]3(C(=O)N(Cc4cccc(N5CCOC5=O)c4)c4ccccc43)[C@@H]2C)cc1` stands 61.7% (active).
